# Laboratory results published in PMC4552634, “A New Set of Chemical Starting Points with Plasmodium falciparum Transmission-Blocking Potential for Antimalarial Drug Discovery” (PLoS ONE, 2015).
# Hit rate of the full screen: of about 13,000 compounds, about 3,200 (25%) showed an effect of 50% or more. The list shows a part of the results.
# System: P. falciparum stage V gametocytes
# Design: BacTiter-Glo ATP luminescence viability of purified stage V gametocytes in 384-well plates, per cent inhibition versus DMSO
# Details: 48 h, 5 µM; inhibitor
row,Compound,% Inhibition [%]
1,COc1ccccc1C1CC(c2ccc(C)cc2)=NN1C(=O)c1ccccc1 (stereo not shown) [TCMDC-123887],21.23
2,O=C(c1ccccc1F)N(Cc1ccc(Cl)cc1)c1ccccn1 [TCMDC-124909],-19.06
3,O=C(Nc1ccc(-c2cccc(-c3nc4ccccc4[nH]3)c2)cc1)Nc1ccsc1 [TCMDC-133220],7.696
4,O=C(/C=C/c1cccc(OC(F)(F)F)c1)NCCCCCN1CCC(c2c[nH]c3ccccc23)CC1 [TCMDC-139190],-40.78
5,Cc1nc(-c2cccc3c(NC(=O)N4CCc5cc6nccc(N7CCN(C)CC7)c6cc54)cccc23)no1 [TCMDC-139370],-51.93
6,Cc1ccc(O)cc1Nc1ccnc2cc(-c3ccccn3)ccc12 [TCMDC-138201],17.09
7,Ic1cc(CNC2CCCCC2)ccc1OCc1cccc(COc2ccc(CNC3CCCCC3)cc2I)c1 [TCMDC-137261],115.7
8,CC[C@H]1CN2CC[C@@H]1C[C@H]2[C@H](O)c1cc(N2CCCC(C)(C)C2)nc2ccc(OC)cc12 [TCMDC-141423],67.35
9,O=C(NC1CCN(c2ccnc3cc(Cl)ccc23)C1)c1ccc(F)cc1 (stereo not shown) [TCMDC-133653],-3.627
10,COc1cccc2cc(C(=O)N[C@@H](CC(C)C)C(=O)N[C@H](/C=N/NC(=O)Cc3cccnc3)CCc3ccccc3)oc12 [TCMDC-135634],-9.897
11,O=C(/C=C/c1ccc(Cl)c(Cl)c1)N1CCN(C(=O)Nc2cccc(C(F)(F)F)c2)CC1 [TCMDC-135944],-35.14
12,N#Cc1cccc(C(=O)NC2CCN(c3ccnc(Nc4ccc(F)cc4)n3)C2)c1 (stereo not shown) [TCMDC-133593],17.79
13,O=c1cc(NCCCNCc2cccc(C(F)(F)F)c2Cl)[nH]c2ccccc12 [TCMDC-139421],-19.98
14,CCCC(C)Nc1nc(C)cc(N[C@@H](Cc2ccccc2)C(=O)NCc2cccc(F)c2)n1 (stereo partly shown) [TCMDC-134764],-38.43
15,Cc1ccc(C(=O)NCC2CCN(c3ccc(C(F)(F)F)cc3NC(=O)c3ccco3)CC2)cn1 [TCMDC-134179],52.48
16,C[C@H](Cc1ccc(Oc2ccc(C[C@@H](C)NC[C@H](O)c3cccc(Cl)c3)cc2)cc1)NC[C@H](O)c1cccc(Cl)c1 [TCMDC-131560],108
17,CCOC(=O)c1c(C)n(C2CCCCCC2)c2cc(Br)c(O)cc12 [TCMDC-124588],-95.43
18,COc1c(C2CCN(CCCCNC(=O)c3ccc(-c4ccc(C#N)cc4)c(O)c3)CC2)ccc2c1CCCC2 [TCMDC-138682],69.72
19,Cc1ccc(CN2CCN(c3cc4c(cc3Cl)CCN4C(=O)Cc3ccc(Cl)c(NC(=O)Nc4cccc(C#N)c4)c3)CC2)cc1 [TCMDC-139471],12.97
20,NC(N)=Nc1nc(-c2cc(NC(=O)C(F)(F)F)cc([N+](=O)[O-])c2)cs1 [TCMDC-137440],-35.18
21,Cc1cc(C(=O)Nc2ccc3c(c2)CCN3C2CCN(Cc3cccc(F)c3F)C2)no1 (stereo not shown) [TCMDC-135079],-28.63
22,Cc1nc(-c2ccc(-c3ccc(C(=O)Nc4ccc(-n5ccnc5)c(N5CCN(C)CC5)c4)cc3)c(C)c2)no1 [TCMDC-131988],33.17
23,CC[C@H](C)[C@@H](C(=O)N1CCOCC1)N1CC[C@H](NS(=O)(=O)CC(C)(C)c2ccc(Cl)cc2)C1=O [TCMDC-138910],-4.326

row,Compound,% Inhibition [%]
1,Cc1cccc(-c2cc3cc(Nc4ccnc5cc(-c6nccs6)ccc45)ccc3[nH]2)c1 [TCMDC-138348],-37.38
2,Cc1cc(NN=Cc2cccc(F)c2)c2cccc(C)c2n1 [TCMDC-142081],-19.79
3,O=C(NC1CCCCC1)N(CCCn1ccnc1)Cc1csc(-c2ccc(CNCc3ccccc3)cc2)n1 [TCMDC-141645],7.097
4,O=C(/C=C/c1ccc(Cl)c(Cl)c1)N1CCC(CN2CCC(c3c[nH]c4ccc(O)cc34)CC2)CC1 [TCMDC-139786],94.36
5,COc1cc(Cc2cnc(N)nc2N)cc(OCCCCc2nn[nH]n2)c1OC [TCMDC-138032],13.98
6,CCN1CCC(NCc2ccc(-c3ccc(Cl)s3)cc2)CC1 [TCMDC-141263],93.74
7,O=C(NCc1cccc(F)c1)Nc1ccc(-c2ccc(-c3nc4ccc(C(F)(F)F)cc4[nH]3)cc2)cc1 [TCMDC-133287],-9.31
8,Nc1cccc(CNCc2cccc(-c3ccc(-c4nc5ccc(C(F)(F)F)cc5[nH]4)cc3)c2)c1 [TCMDC-132935],-40.76
9,Clc1ccccc1CCNCC1CCN(CC2CCCCC2)CC1 [TCMDC-141344],100.3
10,O=C(CCc1cccnc1)Nc1ccc(-c2cccc(-c3nc4ccc(F)cc4[nH]3)c2)cc1 [TCMDC-132146],-0.1199
11,Cc1ccc2nc(C)cc(NN=Cc3cccc(F)c3)c2c1 [TCMDC-142066],30.79
12,COc1cc2[nH]c(-c3ccc(O)cc3)c(C)c(=O)c2c(OC)c1OC [TCMDC-137449],59.36
13,O=C(NC1CCCCC1)C(c1cccs1)N(CCc1ccccc1)C(=O)c1ccco1 (stereo not shown) [TCMDC-123798],-17.48
14,Cc1ccc(Nc2nc3cc(N(C)c4ccnc(Nc5cccc(CCS(C)(=O)=O)c5)n4)ccc3n2C)cc1 [TCMDC-138853],-59.51
15,c1cc(CNC2Cc3ccccc3C2)cc(-c2cnc(N3CCNCC3)nc2)c1 [TCMDC-133140],110.7
16,CCCOc1ccc(CCNCCCCNCCc2ccc(OCCC)c3ccccc23)c2ccccc12 [TCMDC-137952],124.7
17,Nc1ccc(-c2cc(Cl)cc(Cl)c2)cc1-c1cc2ccccc2[nH]1 [TCMDC-139051],-15.54
18,COc1cc2nc(N3CCC(CNC(=O)c4ccc(-c5ccc(-c6noc(C)n6)cc5C)cc4)CC3)nc(N)c2cc1OC [TCMDC-138155],105.9
19,c1ccc(CNc2nc(NCCc3cnc[nH]3)nc(NCc3cccc4ccccc34)n2)cc1 [TCMDC-139737],1.176
20,C=CCc1cc(OC)ccc1OCCCOc1c(C)nc(N)nc1N [TCMDC-131358],1.5
21,c1cc(CNCC2CCCO2)cc(-c2csc(-c3nc4ccccc4[nH]3)c2)c1 (stereo not shown) [TCMDC-133108],-15.46
22,CCN(C(=O)NC)C1c2cc(C#N)ccc2OC(C)(C)C1O (stereo not drawn) [TCMDC-131556],13.93
23,COc1cccc(NC(=O)Nc2ccc(-c3oc(C(=O)NCC(c4ccccc4)N(C)C)cc3-c3ccncc3)cc2)c1 (stereo not shown) [TCMDC-135783],-10.27
